Laboratory results published in PubChem BioAssay (NCATS).
Records with an inconclusive call do not appear. The call rests on the fitted dose curve.

Assay: qHTS Assay for Lipid Storage Modulators (AID 1519)
Details: Drosophila S3 cells, BODIPY lipid droplet/cell ratio, laser cytometry; at 57.5 µM (top of the series); cells loaded with oleic acid
In short: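 Cells seeded at 5,000 per well were treated with compounds over a concentration series and loaded with oleic acid (400 uM, as added). Lipid droplet fluorescence (488 nm excitation, 500-530 nm channel) was read by laser-scanning cytometry and normalized to 20 uM Triacsin C.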
On the % scale 0 is the no-effect control and ±100 the full control effect.

Activity change, negative = inhibition, inactive:
COC(=O)CC1C(C)(C)C(OC(C)=O)[C@@]2(O)C=C3C4CC(=O)OC(c5ccoc5)[C@]4(C)CCC3[C@@]1(C)C2=O (stereo not given in full) 10.4%
CC1(C)C(=O)CC[C@@]2(C)C1CC(O)[C@@]1(C)C3=CC(=O)OC(c4ccoc4)[C@]3(C)CCC21 (stereo not given in full) 11%
O=c1ccn([C@H]2C[C@H](O)[C@@H](CO)O2)c(=O)[nH]1 5.4%
COc1cc(OC)c2c(=O)c(OC)c(-c3ccc(OC)c(OC)c3)oc2c1 1.54%
COC(=O)CC1C(C)(C)C(=O)C2CC3=C4CC(=O)OC(c5ccoc5)[C@]4(C)CCC3[C@@]1(C)C2=O (stereo not given in full) 1.08%
CC(=O)OC1CC2C(C)(C)C(O)CC(O)[C@@]2(C)C2CC[C@@]3(C)C(=CC(=O)OC3c3ccoc3)[C@]12C (stereo not given in full) 0.404%
C=CC1=C(C(=O)O)N2C(=O)C(NC(=O)/C(=N\O)c3csc(N)n3)C2SC1 (stereo not given) 3.88%
COC(=O)CC1C(C)(C)C(O)C2CC3=C4C=C(OC)OC(c5ccoc5)[C@]4(C)CCC3[C@@]1(C)C2=O (stereo not given in full) -1.2%
NCC1O[C@@H](OC2C(N)C[C@H](N)[C@@H](O[C@H]3OC(CO)C(O)C(N)C3O)C2O)C(N)C(O)C1O (stereo not given in full) 2.92%
COc1ccc2c(c1)OCC(Cc1ccc(OC)c(O)c1)C2=O (stereo not given) 6.62%
CC1=CC(=O)[C@@H]2C[C@H]1C2(C)C 4.82%
CCN(CC)Cc1ccc(Nc2ccnc3cc(Cl)ccc23)cc1O -0.352%
CC(C)[C@H]1CC[C@@H](C)C[C@H]1O -5.33%
CC1=C(C2=C(C)C(C(C)C)C3=C(C(=O)C(O)C3O)C2O)C(O)C2=C(C(O)C(O)C2=O)C1C(C)C (stereo not given) 1.34%
O=C(O)C1OC(O)C(O)C(O)C1O (stereo not given) -3.53%
CCCCCC(=O)Cc1cc(O)cc(O)c1C(=O)Oc1cc(CC(=O)CCCCC)c(C(=O)O)c(OC)c1 4.27%
COC(=O)CC1C(C)(C)C(OC(C)=O)C2CC3C4CC(=O)OC(c5ccoc5)[C@]4(C)CCC3[C@@]1(C)C2=O (stereo not given in full) -20.8%
C[C@@H]1O[C@@H](O[C@H]2[C@H](Oc3cc(O)c4c(c3)O[C@H](c3ccc(O)cc3)CC4=O)O[C@H](CO)[C@@H](O)[C@@H]2O)[C@H](O)[C@H](O)[C@H]1O -1.6%
Cc1cc(=O)oc2cc(O[C@@H]3O[C@H](C(=O)O)[C@@H](O)[C@H](O)[C@H]3O)ccc12 7.88%
C=C[C@](C)(O)CCC1C(=C)CCC2[C@@](C)(CO)CCC[C@@]12C (stereo not given in full) 2.53%
COC1OC2COC(c3ccccc3)OC2C(O)C1O (stereo not given) 1.99%
COc1cccc2c1CCC1CC(=O)CC[C@@]21C (stereo not given in full) 4.57%
Nc1ccn([C@H]2C[C@H](O)[C@@H](CO)O2)c(=O)n1 0.617%
O=c1[nH]c(=O)n([C@@H]2O[C@H](CO)[C@@H](O)[C@H]2O)cc1Br -8.5%
CNc1ccccc1C(=O)N1CCc2c([nH]c3ccccc23)C1=O 8.02%
C/C=C(\C)C(=O)OC1[C@@H]2C=C3C4CC(=O)OC(c5ccoc5)[C@]4(C)CCC3[C@@](C)(C2=O)C(C(O)C(=O)OC)C1(C)C (stereo not given in full) -1.19%
COc1ccc2c(c1)OCC(Cc1ccc(OC)c(OC)c1)C2O (stereo not given) 6.38%
Cc1ccc2c(c1)CC[C@H]1CC(=O)CC[C@@]21C 2.54%
O=c1cc(-c2cccc(O)c2)oc2ccc(O)cc12 13.1%
COC1(C)CCC2OC2(C)CCC2C1CC2(C)C (stereo not given) 4.15%
C=C1C2CC[C@@]3(C)C(c4ccoc4)OC(=O)C[C@@]13OC1CC(=O)C(C)(C)C(CC(=O)OC)[C@]12C (stereo not given in full) 0.233%
COc1cc2c(cc1OC)Cc1cc(OC)c(OC)cc1Cc1cc(OC)c(OC)cc1C2 -1.62%
CC(C)/C(O)=C1/C(=O)OC(c2ccoc2)[C@@]2(C)C(O)C(O)[C@@]34OC5(C)OC67CC(C)(C(O)[C@@]6(O)C(O)[C@@]3(O5)C12)C(CC(=O)O)[C@@]74C (stereo not given in full) 0.873%
CC1(C)SC2C(NC(=O)C(N)c3ccccc3)C(=O)N2C1C(=O)O (stereo not given) 7.23%
CC[C@H](C)[C@H](NC(=O)OCC1c2ccccc2-c2ccccc21)C(=O)O -4.14%
